Experiment [1] concerns the target Rap guanine nucleotide exchange factor 3 (Homo sapiens) (UniProt O95398). Kind of experiment: Confirmatory qHTS for antagonist of cAMP-regulated guanine nucleotide exchange factor 3 (EPAC1) (AID 1645880). Further: nearly all actives have a fitted effect of over 55% in size. Further: potency means the concentration at half of the fitted maximal effect. The note with it: EPAC1 Rap1B-BODIPY-GDP exchange, fluorescence; activity, negative = inhibition: at 115 µM (top of the series). In outline: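 Nucleotide exchange uses 100 nM EPAC1, 250 nM RAP1B-BODIPY-GDP and 50 uM GDP, with compounds in a concentration-titration series. After 5 min at room temperature, fluorescence (480 nm ex/540 nm em) is read every 5 min for 30 min. Data are normalized to control ATA and DMSO.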

The target is the same in experiment [2]. Kind of experiment: Confirmatory qHTS for agonist of cAMP-regulated guanine nucleotide exchange factor 3 (EPAC1) (AID 1645881). Further: nearly all actives have a fitted effect of over 75% in size. Further: potency means the concentration at half of the fitted maximal effect.
The target in experiment [3] is Rap guanine nucleotide exchange factor 4 (Homo sapiens) (UniProt Q8WZA2). Kind of experiment: Confirmatory qHTS for antagonist of cAMP-regulated guanine nucleotide exchange factor 4 (EPAC2) (AID 1645885). Further: nearly all actives have a fitted effect of over 25% in size. Further: potency means the concentration at half of the fitted maximal effect.
Chain of Rap guanine nucleotide exchange factor 4 (Homo sapiens) (Q8WZA2 whole entry, looked up): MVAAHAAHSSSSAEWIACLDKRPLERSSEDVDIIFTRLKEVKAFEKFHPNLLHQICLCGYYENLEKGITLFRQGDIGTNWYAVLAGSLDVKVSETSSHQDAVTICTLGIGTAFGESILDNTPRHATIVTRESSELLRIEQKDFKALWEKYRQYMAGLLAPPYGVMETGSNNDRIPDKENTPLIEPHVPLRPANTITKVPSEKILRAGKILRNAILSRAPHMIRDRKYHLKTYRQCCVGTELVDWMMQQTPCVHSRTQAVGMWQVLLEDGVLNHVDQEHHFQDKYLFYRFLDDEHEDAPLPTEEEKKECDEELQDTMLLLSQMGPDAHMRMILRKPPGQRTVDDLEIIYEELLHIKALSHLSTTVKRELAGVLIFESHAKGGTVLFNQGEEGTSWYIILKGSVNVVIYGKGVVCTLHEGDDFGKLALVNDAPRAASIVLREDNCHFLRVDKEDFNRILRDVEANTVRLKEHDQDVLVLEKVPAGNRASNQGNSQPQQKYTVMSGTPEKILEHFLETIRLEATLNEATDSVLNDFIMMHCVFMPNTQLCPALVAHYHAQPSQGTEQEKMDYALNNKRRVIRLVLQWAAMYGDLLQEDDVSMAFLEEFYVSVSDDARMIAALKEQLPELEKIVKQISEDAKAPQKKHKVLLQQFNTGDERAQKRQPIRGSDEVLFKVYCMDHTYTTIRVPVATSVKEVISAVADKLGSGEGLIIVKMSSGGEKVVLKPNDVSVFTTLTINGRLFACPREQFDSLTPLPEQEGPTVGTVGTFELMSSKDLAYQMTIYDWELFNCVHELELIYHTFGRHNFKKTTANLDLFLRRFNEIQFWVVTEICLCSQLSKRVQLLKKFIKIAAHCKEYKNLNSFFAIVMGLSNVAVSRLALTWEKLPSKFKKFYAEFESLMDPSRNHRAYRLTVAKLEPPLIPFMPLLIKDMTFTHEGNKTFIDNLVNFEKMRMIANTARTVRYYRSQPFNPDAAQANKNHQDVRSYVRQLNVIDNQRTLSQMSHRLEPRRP
For experiment [4], the target named is Rap guanine nucleotide exchange factor 3 (Homo sapiens) (UniProt O95398). Kind of experiment: Counterscreen qHTS for antagonist of cAMP-regulated guanine nucleotide exchange factor 3 (EPAC1) (AID 1645888). Put shortly: (§1)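 Measured: fluorescence of BODIPY-GDP bound to Rap1B, which falls as exchange proceeds. Conditions include 50 uM competing GDP, 5 and 30 min reads, and a later cAMP challenge for antagonist detection.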
Chain of Rap guanine nucleotide exchange factor 3 (Homo sapiens) (O95398 whole entry, looked up): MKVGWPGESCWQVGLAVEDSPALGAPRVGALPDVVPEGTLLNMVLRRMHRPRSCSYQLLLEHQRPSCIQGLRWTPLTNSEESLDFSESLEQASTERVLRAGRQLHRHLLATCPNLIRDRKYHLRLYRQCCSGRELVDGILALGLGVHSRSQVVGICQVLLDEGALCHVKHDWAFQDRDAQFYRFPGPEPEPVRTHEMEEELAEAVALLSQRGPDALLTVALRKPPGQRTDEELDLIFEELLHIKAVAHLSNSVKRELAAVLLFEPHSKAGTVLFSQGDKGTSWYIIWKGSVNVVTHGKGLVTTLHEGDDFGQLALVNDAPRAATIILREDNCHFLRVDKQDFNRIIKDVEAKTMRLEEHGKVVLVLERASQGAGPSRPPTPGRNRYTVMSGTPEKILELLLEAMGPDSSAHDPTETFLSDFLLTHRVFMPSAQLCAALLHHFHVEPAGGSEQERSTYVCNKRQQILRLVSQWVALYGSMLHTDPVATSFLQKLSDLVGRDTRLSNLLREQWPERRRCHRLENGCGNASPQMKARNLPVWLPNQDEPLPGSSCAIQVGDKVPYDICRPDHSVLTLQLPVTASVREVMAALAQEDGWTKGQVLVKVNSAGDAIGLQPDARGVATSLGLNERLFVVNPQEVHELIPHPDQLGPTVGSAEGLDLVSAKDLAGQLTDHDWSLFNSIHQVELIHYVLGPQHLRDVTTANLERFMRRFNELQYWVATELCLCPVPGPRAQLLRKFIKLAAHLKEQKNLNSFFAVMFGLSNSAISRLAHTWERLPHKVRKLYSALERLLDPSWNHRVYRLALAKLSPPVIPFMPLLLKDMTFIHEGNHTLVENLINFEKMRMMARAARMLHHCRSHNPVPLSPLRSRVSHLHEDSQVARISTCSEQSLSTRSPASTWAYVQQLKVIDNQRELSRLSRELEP

For experiment [5] the target is unchanged. Kind of experiment: Counterscreen qHTS for agonist of cAMP-regulated guanine nucleotide exchange factor 3 (EPAC1) (AID 1645889). Further: nearly all actives have a fitted effect of over 40% in size. Put shortly:
as §1

Results filed as inconclusive are left out. Values without a mark were called inactive. The source made the active and inactive calls. The call rests on the fitted dose curve; in most records, active means well fitted curve in the direction sought with a large enough effect; inconclusive means small, poorly fitted or top-dose-only effect, or another doubt; inactive means no such curve, though single readings can be large; an effect the other way counts as inactive or inconclusive.

As to `O=C(CCn1c(=O)oc2ccccc21)N(Cc1ccccc1)c1ccccc1`, the Potency entry in experiment [1], in experiment [2] and in experiment [3] was “inactive” in each case.
Regarding `COC(=O)c1c(SC)nc2ccccc2c1OCc1ccc(Cl)cc1`, the Potency entry in experiment [1], in experiment [2], in experiment [3] and in experiment [4] was “inactive” throughout.
Take `Cc1cc(Br)cc(C=Nc2ccc(N3CCOCC3)cc2)c1O`: the Potency result in experiment [1], in experiment [2], in experiment [3] and in experiment [4] was “inactive” each time.
As for `O=S(=O)(Nc1ccccc1N1CCCCC1)c1ccccc1`, the Potency result in experiment [1], in experiment [2], in experiment [3] and in experiment [4] was “inactive” each time.
`CN(C)c1ccc(/C=C/c2c3c(nc4ccccc24)CCCC3)cc1`: the Potency entry in experiment [1], in experiment [2] and in experiment [3] was “inactive” each time.
With `CCc1ccc(CNC(=O)Cn2nc(C)n3c(cc4cc(C)ccc43)c2=O)cc1`, the Potency result in experiment [1], in experiment [2] and in experiment [4] was “inactive” each time. Moreover, the outcome in experiment [3] is “inactive [at 12.7 µM]”.
On to `O=S(=O)(Nc1ccccc1N1CCCCC1)c1cccs1`, for which the Potency entry in experiment [1], in experiment [2] and in experiment [4] was “inactive” in each case. In addition, the Potency in experiment [3] was 19 µM (active).
Regarding `CCCCN(CCC#N)c1ccc(/C=C/c2ccnc3ccccc23)cc1`, the Potency entry in experiment [1], in experiment [2] and in experiment [3] was “inactive” each time.
In the case of `COc1ccc(C(=S)N2CCOCC2)cc1OC(=O)c1ccccc1Cl`, the Potency result in experiment [1], in experiment [2] and in experiment [3] was “inactive” in each case.
For the compound `COc1cc2c(cc1NC(=O)C(C)Oc1ccc(Cl)cc1Cl)oc1ccccc12` (stereo unspecified), the Potency entry in experiment [1], in experiment [2], in experiment [3] and in experiment [4] was “inactive” in each case.
As to `COc1cc2c(cc1OC)C(c1cccc(Cl)c1)CC(=O)N2` (stereo unspecified), the Potency result in experiment [1], in experiment [2], in experiment [3] and in experiment [4] was “inactive” in each case.
Turning to `Cc1cc(C)cc(NC(=O)c2sc3nc(-c4cc5ccccc5oc4=O)[nH]c(=O)c3c2C)c1`, the Potency entry in experiment [1], in experiment [2], in experiment [3] and in experiment [4] was “inactive” in each case.
As for `CCCCCCn1c(=O)[nH]c2nc3cc(N)c(C)cc3nc2c1=O`, the Potency entry in experiment [1], in experiment [3] and in experiment [4] was “inactive” each time. For the same compound, in experiment [2], the Potency is 112 µM (active).
`Cc1ccc(S(=O)c2ccc([N+](=O)[O-])c3nonc23)cc1` (stereo unspecified): the Potency in experiment [1] is 23.9 µM (active). Moreover, the Potency entry in experiment [2], in experiment [3] and in experiment [4] was “inactive” each time.
Regarding `CN(C)c1ccc(/C=C/c2sc3ccccc3[n+]2CCCCBr)cc1`, the Potency result in experiment [1], in experiment [2] and in experiment [3] was “inactive” each time.
With `Cc1oc2cc(Br)c(O)c(Br)c2c1C(=O)c1ccccc1`, the Potency entry in experiment [1], in experiment [2], in experiment [3] and in experiment [4] was “inactive” throughout.
Take `CCOc1ccc(-n2cnc3scc(-c4ccc(OC)c(OC)c4)c3c2=O)cc1`: the Potency entry in experiment [1], in experiment [2], in experiment [3] and in experiment [4] was “inactive” throughout.
As for `O=C1/C(=C\c2cccnc2)Sc2ccccc21`, the Potency result in experiment [1], in experiment [2], in experiment [3] and in experiment [4] was “inactive” in each case.
Regarding `COc1cccc(-c2nc(N3CCN(c4ccccc4)CC3)c3ccccc3n2)c1O`, the Potency result in experiment [1], in experiment [2], in experiment [3] and in experiment [4] was “inactive” each time.
Take `COc1ccc([N+](=O)[O-])cc1-c1nc2ccccc2nc1-c1ccccc1`: the Potency entry in experiment [1], in experiment [2] and in experiment [4] was “inactive” throughout. In addition, the Potency in experiment [3] was 0.0301 µM (active).
With `COc1ccc(CCNC(=O)CCCn2c(SCC(N)=O)nc3cc4c(cc3c2=O)OCO4)cc1OC`, the Potency result in experiment [1], in experiment [2] and in experiment [4] was “inactive” in each case. In addition, the outcome in experiment [3] is “inactive [at 12.7 µM]”.
As for `N#CC(C#N)=C1C=C2C=C(N3CCOCC3)CCC2CC1` (stereo unspecified), the Potency result in experiment [1] and in experiment [4] was “inactive” in each case. The Potency in experiment [2] is 44.7 µM (active); in experiment [3], 37.9 µM (active).
For `Cc1ccc(C)c(NC(=O)N2CCN3CCCCC3C2)c1` (stereo unspecified), the Potency entry in experiment [1], in experiment [2], in experiment [3] and in experiment [4] was “inactive” throughout.
Regarding `O=C(Nc1ccccc1N1CCCCC1)C1=COCCO1`, the Potency entry in experiment [1], in experiment [2], in experiment [3] and in experiment [4] was “inactive” in each case.
As to `COc1ccccc1CN(C)CC(=O)Nc1ccc(Cl)cc1F`, the Potency result in experiment [1], in experiment [2], in experiment [3] and in experiment [4] was “inactive” throughout.
For `c1ccc(NN(Cc2ccccn2)c2ccccc2)cc1`, the Potency result in experiment [1], in experiment [2], in experiment [3] and in experiment [4] was “inactive” throughout.
For the compound `COc1ccc(-n2c(O)c(/C=N/NS(=O)(=O)c3cc(C)ccc3C)c3ccccc3c2=O)cc1OC`, the Potency entry in experiment [1], in experiment [2] and in experiment [4] was “inactive” each time. Moreover, in experiment [3], the Potency was 33.8 µM (active).
Consider `CCn1c2ccccc2c2cc(NC(=O)c3ccc(=O)oc3)ccc21`, for which the Potency entry in experiment [1] and in experiment [4] was “inactive” in each case. Besides, the Potency in experiment [2] is 112 µM (active). In addition, in experiment [3], the outcome was “inactive [at 12.7 µM]”.
Take `CCOc1ccc(NC(=O)CSc2nc(-c3cccc(Cl)c3)nc3c2Cc2c(CO)cnc(C)c2O3)cc1`: the Potency entry in experiment [1], in experiment [2], in experiment [3] and in experiment [4] was “inactive” each time.
In the case of `Cc1ccc(CNc2cc(C)nc3nc(-c4ccc(C)cc4)nn23)cc1`, the Potency entry in experiment [1], in experiment [2], in experiment [3] and in experiment [4] was “inactive” throughout.
Take `Cc1cc2ccccn2c1C(=O)c1ccc(Cl)c([N+](=O)[O-])c1`: the Potency entry in experiment [1], in experiment [2], in experiment [3] and in experiment [4] was “inactive” throughout.
For `Cc1onc(-c2ccc3c(c2)OCO3)c1-c1ccc2[nH]ccc2c1`, the Potency result in experiment [1], in experiment [2] and in experiment [3] was “inactive” each time.
For `Cc1nc2c(C(=O)NCCc3ccccc3)c[nH]n2c(=O)c1Cc1ccc(F)cc1Cl`, in experiment [1], the Potency is 84.9 µM (active). Moreover, the Potency entry in experiment [2], in experiment [3] and in experiment [4] was “inactive” throughout.
For `CC(=O)N1CCN(C(=O)c2[nH]c(C(F)(F)F)nc2-c2ccccc2)CC1`, the Potency entry in experiment [1], in experiment [2], in experiment [3], in experiment [4] and in experiment [5] was “inactive” each time.

Values taken from PubChem BioAssay (NCATS).
